Experimental data reported in the supplement of paper PMC10849652.
Of roughly 8,800 targets only a part is listed; those with a hit were picked by preference. About 0.5% of all pairs of compound and target were hits. Values without a mark were called inactive.

Experiments:
Assay in all cases: log2 fold change, soluble protein after heating vs DMSO (PISA); higher = thermal stabilisation; K562 lysate, 10 uM; active = over 0.2 and 3.5 SD of the protein, either way, in both replicates (recomputed)
[1] = compound: CN1CC[C@H](c2c(O)cc(O)c3c(=O)cc(-c4ccccc4Cl)oc23)[C@H](O)C1 [alvocidib]
Method in brief: (§1)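 Thermal stability, expressed as log-two fold change relative to solvent controls, is given from duplicates. Crude K562 extract in PBS pH 7.4 with 1 mM MgCl2, at 1 mg/mL protein, was treated with 10 μM compound for 30 min and heated in aliquots for 3 min across 48°C-58°C. After pooling, adjustment to 0.5% NP-40 at 4°C and centrifugation at 21,000xg for 90 min, supernatant protein was measured by TMTpro 16plex LC-MS/MS with channel sums equalised.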

[2] = compound: CN1CCc2c(c3ccccc3n2Cc2ccc(C(=O)NO)cc2)C1 [Tubastatin A]
Method in brief: as §1

[3] = compound: CNC(=O)C1=CC=CC=C1NC2=NC(=NC=C2Cl)NC3=C(C=C(C=C3)N4CCOCC4)OC
Method in brief: as §1

[4] = compound: CNC(=O)c1ccc(Nc2ncc(C(F)(F)F)c(NCc3nccnc3N(C)S(C)(=O)=O)n2)cc1 [defactinib]
Method in brief: as §1

[5] = compound: CNc1nc(-c2ccc3c(N)n[nH]c3c2)cc(N2C[C@@H](C(=O)NC3CCCCC3)CC[C@H]2C)n1
Method in brief: as §1

[6] = compound: COC(=O)N[C@@H](C)CNc1nccc(-c2cn(C(C)C)nc2-c2cc(Cl)cc(NS(C)(=O)=O)c2F)n1 [encorafenib]
Method in brief: as §1

[7] = compound: COC(=O)[C@H](CCSC)NC(=O)C1=C(C=C(C=C1)NC[C@H](CS)N)C2=CC=CC=C2
Method in brief: as §1

[8] = compound: COc1cc(Nc2ncc3c(n2)-c2ccc(Cl)cc2C(c2c(F)cccc2OC)=NC3)ccc1C(=O)O [alisertib]
Method in brief: as §1

[9] = compound: COc1cc2nc(-c3cc(F)ccc3O)nc(N[C@@H]3CNC[C@H]3C(C)(C)O)c2cc1OC
Method in brief: as §1

[10] = compound: COc1cc2ncnc(Nc3ccc(F)c(Cl)c3)c2cc1OCCCN1CCOCC1 [gefitinib]
Method in brief: as §1

Sequence of UniProt Q9UBD5 (Q9UBD5 whole entry, looked up): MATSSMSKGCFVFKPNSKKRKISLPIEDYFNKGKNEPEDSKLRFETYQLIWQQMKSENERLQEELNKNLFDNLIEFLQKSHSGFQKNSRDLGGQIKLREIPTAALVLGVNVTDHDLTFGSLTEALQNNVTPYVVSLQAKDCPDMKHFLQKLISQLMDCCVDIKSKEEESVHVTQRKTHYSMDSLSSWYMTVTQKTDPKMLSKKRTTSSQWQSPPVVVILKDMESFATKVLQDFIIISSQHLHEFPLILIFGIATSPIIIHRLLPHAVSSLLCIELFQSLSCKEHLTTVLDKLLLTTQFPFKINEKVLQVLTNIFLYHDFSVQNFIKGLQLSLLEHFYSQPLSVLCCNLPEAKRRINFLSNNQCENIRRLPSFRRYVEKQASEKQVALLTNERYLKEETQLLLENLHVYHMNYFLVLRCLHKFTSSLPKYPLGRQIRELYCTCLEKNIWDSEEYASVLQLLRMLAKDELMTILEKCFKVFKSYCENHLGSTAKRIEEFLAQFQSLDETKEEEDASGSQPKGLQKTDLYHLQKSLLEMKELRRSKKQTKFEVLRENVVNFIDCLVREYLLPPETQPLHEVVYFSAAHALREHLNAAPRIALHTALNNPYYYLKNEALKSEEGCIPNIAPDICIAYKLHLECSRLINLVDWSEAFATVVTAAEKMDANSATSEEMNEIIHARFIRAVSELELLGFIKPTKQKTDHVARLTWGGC
Sequence of UniProt Q8IXH7 (Q8IXH7 whole entry, looked up): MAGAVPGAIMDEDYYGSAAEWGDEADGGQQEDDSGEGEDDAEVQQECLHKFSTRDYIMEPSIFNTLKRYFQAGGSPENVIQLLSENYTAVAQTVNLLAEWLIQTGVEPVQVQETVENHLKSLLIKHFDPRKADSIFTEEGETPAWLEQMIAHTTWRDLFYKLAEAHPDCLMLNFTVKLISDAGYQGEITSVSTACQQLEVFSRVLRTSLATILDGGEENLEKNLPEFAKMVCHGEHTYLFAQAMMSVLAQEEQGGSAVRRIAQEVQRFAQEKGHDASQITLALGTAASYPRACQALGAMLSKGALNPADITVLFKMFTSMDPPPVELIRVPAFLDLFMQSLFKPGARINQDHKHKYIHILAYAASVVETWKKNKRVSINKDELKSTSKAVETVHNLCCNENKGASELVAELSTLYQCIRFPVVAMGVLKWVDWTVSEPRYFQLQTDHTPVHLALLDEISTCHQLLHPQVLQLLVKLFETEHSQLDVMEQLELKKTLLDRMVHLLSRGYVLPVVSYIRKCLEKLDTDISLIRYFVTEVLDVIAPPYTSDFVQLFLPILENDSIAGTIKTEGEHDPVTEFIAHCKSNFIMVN
Sequence of UniProt Q6N069 (Q6N069 whole entry, looked up): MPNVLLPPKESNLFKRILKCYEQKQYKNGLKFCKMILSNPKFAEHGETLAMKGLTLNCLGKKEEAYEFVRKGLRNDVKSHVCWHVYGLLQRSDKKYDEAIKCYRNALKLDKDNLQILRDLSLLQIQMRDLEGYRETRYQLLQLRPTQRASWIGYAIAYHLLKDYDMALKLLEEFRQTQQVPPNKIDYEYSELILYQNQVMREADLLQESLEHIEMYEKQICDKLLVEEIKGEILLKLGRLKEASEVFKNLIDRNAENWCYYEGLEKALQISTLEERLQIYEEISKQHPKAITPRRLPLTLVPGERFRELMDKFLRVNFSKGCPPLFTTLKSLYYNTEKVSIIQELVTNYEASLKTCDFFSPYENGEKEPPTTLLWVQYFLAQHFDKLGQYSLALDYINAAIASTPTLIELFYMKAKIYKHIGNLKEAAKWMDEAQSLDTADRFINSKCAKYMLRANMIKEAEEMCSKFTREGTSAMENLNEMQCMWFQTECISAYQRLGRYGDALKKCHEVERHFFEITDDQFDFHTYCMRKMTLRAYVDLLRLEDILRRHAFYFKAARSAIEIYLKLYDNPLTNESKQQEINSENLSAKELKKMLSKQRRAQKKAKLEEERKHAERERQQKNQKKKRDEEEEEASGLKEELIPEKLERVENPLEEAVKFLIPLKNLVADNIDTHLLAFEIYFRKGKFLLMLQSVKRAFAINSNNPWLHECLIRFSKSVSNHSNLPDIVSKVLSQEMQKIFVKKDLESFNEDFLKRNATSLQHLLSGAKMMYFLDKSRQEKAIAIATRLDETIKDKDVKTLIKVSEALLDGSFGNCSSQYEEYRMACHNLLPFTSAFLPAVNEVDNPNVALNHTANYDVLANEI
Sequence of UniProt Q9BZ23 (Q9BZ23 whole entry, looked up): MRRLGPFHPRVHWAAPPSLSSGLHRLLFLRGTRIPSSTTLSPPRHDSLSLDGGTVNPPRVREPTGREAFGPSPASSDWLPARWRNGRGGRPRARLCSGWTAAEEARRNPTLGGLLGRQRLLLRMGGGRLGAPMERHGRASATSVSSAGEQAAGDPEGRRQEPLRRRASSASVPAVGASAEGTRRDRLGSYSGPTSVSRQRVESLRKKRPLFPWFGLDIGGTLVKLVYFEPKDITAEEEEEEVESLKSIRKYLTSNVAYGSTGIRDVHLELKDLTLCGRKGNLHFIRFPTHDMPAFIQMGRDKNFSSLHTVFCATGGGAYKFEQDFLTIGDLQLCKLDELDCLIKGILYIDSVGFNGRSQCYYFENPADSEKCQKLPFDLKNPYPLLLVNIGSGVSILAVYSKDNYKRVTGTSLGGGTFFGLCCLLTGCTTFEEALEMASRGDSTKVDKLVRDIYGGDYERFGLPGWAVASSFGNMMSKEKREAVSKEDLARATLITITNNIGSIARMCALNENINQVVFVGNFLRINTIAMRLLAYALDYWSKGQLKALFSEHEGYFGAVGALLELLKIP
Sequence of UniProt Q14934 (Q14934 whole entry, looked up): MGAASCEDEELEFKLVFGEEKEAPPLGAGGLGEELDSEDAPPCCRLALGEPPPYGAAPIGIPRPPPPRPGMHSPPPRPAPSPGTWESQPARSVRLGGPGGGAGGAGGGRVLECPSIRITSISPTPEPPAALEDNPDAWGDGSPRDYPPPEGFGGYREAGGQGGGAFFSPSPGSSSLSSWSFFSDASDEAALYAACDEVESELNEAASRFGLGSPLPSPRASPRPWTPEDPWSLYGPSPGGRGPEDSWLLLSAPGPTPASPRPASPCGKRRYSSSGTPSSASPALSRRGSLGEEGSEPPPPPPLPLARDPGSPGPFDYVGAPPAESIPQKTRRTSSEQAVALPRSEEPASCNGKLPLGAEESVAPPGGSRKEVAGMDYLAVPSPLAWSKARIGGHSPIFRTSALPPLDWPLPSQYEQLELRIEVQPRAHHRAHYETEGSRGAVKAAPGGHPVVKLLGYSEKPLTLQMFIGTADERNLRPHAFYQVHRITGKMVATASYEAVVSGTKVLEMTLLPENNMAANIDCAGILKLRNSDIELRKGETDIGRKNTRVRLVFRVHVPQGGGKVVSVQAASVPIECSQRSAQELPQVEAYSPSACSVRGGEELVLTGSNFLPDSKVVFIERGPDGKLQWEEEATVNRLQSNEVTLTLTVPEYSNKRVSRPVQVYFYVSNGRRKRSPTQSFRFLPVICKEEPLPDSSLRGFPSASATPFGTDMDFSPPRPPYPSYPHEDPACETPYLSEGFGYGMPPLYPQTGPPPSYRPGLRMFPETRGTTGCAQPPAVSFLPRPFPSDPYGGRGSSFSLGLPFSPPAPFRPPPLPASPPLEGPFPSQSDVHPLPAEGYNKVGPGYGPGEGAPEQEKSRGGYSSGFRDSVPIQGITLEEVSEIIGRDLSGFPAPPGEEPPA
Sequence of UniProt Q96DH6 (Q96DH6 whole entry, looked up): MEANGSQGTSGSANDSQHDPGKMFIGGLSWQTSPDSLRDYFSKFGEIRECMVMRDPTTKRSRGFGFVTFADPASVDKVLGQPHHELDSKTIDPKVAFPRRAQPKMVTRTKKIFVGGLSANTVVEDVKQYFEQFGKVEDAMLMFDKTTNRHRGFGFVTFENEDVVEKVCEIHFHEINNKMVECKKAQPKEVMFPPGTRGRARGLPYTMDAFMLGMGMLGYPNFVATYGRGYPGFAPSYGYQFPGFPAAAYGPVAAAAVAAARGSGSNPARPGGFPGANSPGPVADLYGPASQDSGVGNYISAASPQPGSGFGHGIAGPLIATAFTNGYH
Sequence of UniProt P04181 (P04181 whole entry, looked up): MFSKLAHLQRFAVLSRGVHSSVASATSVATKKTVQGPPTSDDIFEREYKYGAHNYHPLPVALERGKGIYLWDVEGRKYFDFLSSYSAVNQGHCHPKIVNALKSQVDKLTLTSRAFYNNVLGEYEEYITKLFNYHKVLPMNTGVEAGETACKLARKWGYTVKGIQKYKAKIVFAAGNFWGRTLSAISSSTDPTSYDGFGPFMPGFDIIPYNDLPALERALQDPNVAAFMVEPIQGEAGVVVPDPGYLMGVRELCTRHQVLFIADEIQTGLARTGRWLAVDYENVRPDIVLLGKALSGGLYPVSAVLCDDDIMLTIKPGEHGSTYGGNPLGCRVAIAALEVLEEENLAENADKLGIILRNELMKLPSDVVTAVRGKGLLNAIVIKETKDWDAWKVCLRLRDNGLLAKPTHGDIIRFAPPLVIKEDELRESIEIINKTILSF
Sequence of UniProt Q9BPZ3 (Q9BPZ3 whole entry, looked up): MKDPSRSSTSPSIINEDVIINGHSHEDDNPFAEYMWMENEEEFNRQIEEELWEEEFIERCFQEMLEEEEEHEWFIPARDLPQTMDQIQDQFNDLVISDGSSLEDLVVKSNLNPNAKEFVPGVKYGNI
Sequence of UniProt Q15233 (Q15233 whole entry, looked up): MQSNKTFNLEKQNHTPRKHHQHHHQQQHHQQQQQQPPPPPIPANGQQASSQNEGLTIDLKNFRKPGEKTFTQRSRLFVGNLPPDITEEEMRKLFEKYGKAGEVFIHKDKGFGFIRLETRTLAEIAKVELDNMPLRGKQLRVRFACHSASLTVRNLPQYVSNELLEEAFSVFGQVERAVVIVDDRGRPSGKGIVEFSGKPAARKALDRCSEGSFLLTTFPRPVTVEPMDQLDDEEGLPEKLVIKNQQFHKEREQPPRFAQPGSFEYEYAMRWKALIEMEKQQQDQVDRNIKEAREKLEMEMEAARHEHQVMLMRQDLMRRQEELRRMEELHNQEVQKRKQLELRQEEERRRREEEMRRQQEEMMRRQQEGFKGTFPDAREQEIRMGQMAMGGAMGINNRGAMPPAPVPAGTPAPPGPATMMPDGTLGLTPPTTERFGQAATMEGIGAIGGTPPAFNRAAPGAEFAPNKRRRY

Target | log2 fold change [1] | log2 fold change [2] | log2 fold change [3] | log2 fold change [4] | log2 fold change [5] | log2 fold change [6] | log2 fold change [7] | log2 fold change [8] | log2 fold change [9] | log2 fold change [10]
MRPL53 (UniProt Q96EL3) | 0.005 | -0.048 | -0.02 | 0.051 | -0.048 | -0.036 | -0.226 (active) | 0.049 | 0 | -0.048
PARP14 (UniProt Q460N5) | 0.009 | -0.238 | -0.15 | -0.007 | -0.09 | 0.021 | 0.082 | -0.127 | 0 | -0.014
NUP205 (UniProt Q92621) | -0.02 | -0.078 | 0.012 | 0.015 | -0.003 | 0.016 | -0.081 | 0.008 | 0 | -0.018
NEXN (UniProt Q0ZGT2) | -0.102 | -0.049 | 0.026 | 0.134 | 0.158 | -0.096 | 0.044 | 0.004 | -0.086 | 0.092
NT5DC2 isoform 2 (UniProt Q9H857) | -0.037 | 0.02 | 0.026 | 0.007 | 0.032 | -0.037 | -0.035 | 0.013 | -0.001 | -0.055
MSI2 (UniProt Q96DH6) | 0.035 | -0.082 | -0.04 | 0.076 | -0.012 | 0.144 | -0.023 | 0.026 | -0.012 | -0.031
NFAT5 isoform 5 (UniProt O94916) | -0.026 | 0.003 | -0.027 | 0.007 | 0.077 | 0.043 | -0.041 | -0.072 | -0.01 | 0.454 (active)
NONO (UniProt Q15233) | 0.049 | -0.126 | 0.04 | -0.01 | 0.014 | 0.011 | 0.102 | 0.026 | -0.004 | 0.007
NFKBIE (UniProt O00221) | -0.068 | 0.029 | 0.055 | 0.054 | 0.013 | 0.038 | -0.14 | 0.047 | -0.03 | 0.014
NCAPD3 (UniProt P42695) | -0.006 | -0.224 | 0.017 | 0.017 | 0.013 | 0.037 | -0.018 | -0.017 | 0 | -0.002
NAA35 (UniProt Q5VZE5) | 0.018 | -0.056 | -0.007 | 0.034 | 0 | 0.01 | -0.001 | -0.026 | -0.006 | -0.008
PAIP2 (UniProt Q9BPZ3) | 0.009 | 0.045 | -0.03 | -0.056 | 0.037 | -0.092 | 0.071 | -0.038 | -0.049 | -0.019
MVB12A (UniProt Q96EY5) | -0.019 | -0.221 | -0.009 | 0.056 | 0.037 | -0.015 | -0.012 | -0.011 | -0.035 | -0.055
NELFCD (UniProt Q8IXH7) | 0.015 | -0.148 | 0.047 | 0.041 | -0.055 | 0 | 0.073 | 0.023 | -0.006 | -0.009
MSH3 (UniProt P20585) | 0.021 | -0.004 | 0.008 | 0.023 | 0.057 | 0.02 | -0.013 | -0.027 | 0.006 | -0.012
MTMR6 (UniProt Q9Y217) | -0.034 | -0.019 | 0 | -0.042 | -0.047 | 0.028 | -0.092 | 0.022 | 0.004 | -0.053

Target | log2 fold change [1] | log2 fold change [2] | log2 fold change [3] | log2 fold change [4] | log2 fold change [5] | log2 fold change [6] | log2 fold change [7] | log2 fold change [8] | log2 fold change [9] | log2 fold change [10]
NEBL isoform 2 (UniProt O76041) | -0.079 | 0.07 | 0.012 | 0.011 | 0.023 | 0.009 | -0.043 | -0.024 | -0.003 | 0.037
NUDT6 (UniProt P53370) | – | 0.042 | 0.154 | -0.002 | -0.024 | -0.021 | -0.015 | – | – | –
PANK2 (UniProt Q9BZ23) | 0.057 | 0.108 | – | 0.023 | 0 | -0.01 | 0.014 | 0.35 (active) | -0.046 | -0.233
NUB1 (UniProt H7C5N1) | – | 0.209 | – | – | – | – | – | – | – | –
NAA16 (UniProt Q6N069) | – | -0.097 | – | 0.086 | -0.05 | 0.062 | 0.169 | 0.11 | -0.03 | 0.142
ORC3 (UniProt Q9UBD5) | 0.16 | – | – | – | – | – | – | -0.035 | 0 | 0.105
NCAPH (UniProt Q15003) | 0.007 | -0.089 | 0.008 | 0.015 | 0.023 | 0.013 | 0.063 | 0.015 | 0.018 | 0.006
MSH6 (UniProt P52701) | -0.021 | -0.17 | 0.009 | 0.012 | -0.032 | 0.019 | 0.105 | 0.003 | -0.011 | -0.023
NR2F2 (UniProt P24468) | -0.053 | -0.154 | 0.056 | – | -0.047 | – | – | 0.072 | 0.012 | -0.077
NNT (UniProt Q13423) | 0.006 | 0.035 | 0.021 | -0.005 | -0.04 | -0.018 | -0.017 | -0.001 | 0.021 | 0.012
MTHFD1 (UniProt V9GZ32) | – | – | – | – | – | – | – | 0.108 | 0 | -0.073
NUMB isoform 2 (UniProt P49757) | – | -0.112 | – | – | 0.158 | – | – | 0.092 | – | -0.277
OAT (UniProt P04181) | -0.023 | -0.016 | -0.03 | -0.016 | -0.023 | -0.022 | 0.091 | 0.036 | 0.006 | 0.008
NDUFAF5 (UniProt Q5TEU4) | -0.004 | 0.12 | -0.068 | -0.047 | 0.175 | 0.18 | -0.065 | – | -0.033 | –
NFATC4 isoform 2 (UniProt Q14934) | -0.062 | – | – | -0.12 | 0.023 | 0.011 | -0.032 | 0.048 | 0.244 | 0.132
NPLOC4 (UniProt I3L3I1) | – | – | – | – | 0.799 | 0.014 | -0.143 | – | – | –
